Hits are enriched below; roughly 2.6% of the tested compounds scored in any of these assays.
Cruzain inh noDet = cruzain (T. cruzi) inhibition without detergent; 200,000 tested, 2.3% active; Potency, µM, without a hit: max response, negative = inhibition, usual class: inhibitors; purified cruzain, Z-FR-AMC fluorescence, no detergent;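 note: plate controls were enzyme without inhibitor for no effect and buffer without enzyme for full effect; nearly all actives have a fitted effect of over 40% in size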
Target sequence (P25779 123-467 limits assumed): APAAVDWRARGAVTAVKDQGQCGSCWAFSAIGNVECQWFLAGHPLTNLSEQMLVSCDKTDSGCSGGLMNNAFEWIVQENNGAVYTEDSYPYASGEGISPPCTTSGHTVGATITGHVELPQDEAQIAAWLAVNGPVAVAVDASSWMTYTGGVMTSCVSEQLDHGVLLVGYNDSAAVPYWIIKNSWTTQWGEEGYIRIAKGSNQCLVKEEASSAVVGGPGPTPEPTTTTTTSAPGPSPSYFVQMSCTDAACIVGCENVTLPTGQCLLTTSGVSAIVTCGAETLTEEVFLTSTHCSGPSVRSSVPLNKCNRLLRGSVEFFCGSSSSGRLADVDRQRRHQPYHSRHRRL
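Purified cruzain at 1.5 nM, pre-incubated 15 min with compound at room temperature in 100 mM sodium acetate pH 5.5, 5 mM DTT, 0.00005% Triton X-100. Reaction started with 2 uM Z-FR-AMC; AMC fluorescence increase over 60 s gives rate.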
Cruzain inh Det = inhibitors of Trypanosoma cruzi cruzain with detergent. purified cruzain, Z-FR-AMC fluorescence, 0.01% Triton. Potency, µM, for inactives: max response, negative = inhibition, usual class: inhibitors. AID 1478. 200,000 tested, 0.43% active. P25779;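 note: plate controls were neutral wells for no effect and buffer without enzyme for full effect; nearly all actives have a fitted effect of over 40% in size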
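Sodium acetate buffer (100 mM, pH 5.5) containing 5 mM DTT and 0.01% Triton X-100 hosted 1.5 nM cruzain and test compound for 15 min at room temperature. Cleavage of 2 uM Z-FR-AMC was then tracked by fluorescence.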
Starred values were filed as active, the others as inactive; ? = inconclusive. Calls come from the whole dose curve; as a rule, active = well fitted curve in the direction sought with a large enough effect; inconclusive = small, poorly fitted or top-dose-only effect, or another doubt; inactive = no such curve, though single readings can be large; an effect the other way counts as inactive or inconclusive. Potency is the fitted concentration of half-maximal effect.

SMILES	Cruzain inh noDet	Cruzain inh Det
Cc1cccc(C(=O)Nc2ccc3oc(-c4cccc5c(Br)cccc45)nc3c2)c1	?	-0.3%
COc1ccc(/C=C2/C(=O)N(c3nc4ccccc4s3)N=C2CSc2ccc(Cl)cc2)cc1	3.16µM*	-8.3%
CCCC/C=C/C(NC(=O)C(C)(C)C)c1ccccc1 (stereo not given)	0.0%	-0.1%
S=C(NCc1ccncc1)Nc1cccc(Cl)c1	13.2%	-1.0%
O=c1c2[nH]c3ccc(Cl)cc3c2ncn1CCN1CCCCC1	-11.8%	-4.8%
O=C(COc1ccc(Cl)cc1)Nc1nnc(-c2ccc3c(c2)CCCC3)o1	7.94µM*	1.2%
O=C(Nc1cccc(F)c1)C1CC(=O)N(c2ccc(Br)cc2)C1 (stereo not given)	-3.5%	-7.2%
Cc1nc(NCc2ccccc2)c2nc(-c3ccccc3)n(CCN3CCCC3)c2n1	-5.2%	2.2%
Cc1ccc(O)c(/C=N/NC(=O)C2=NNC(c3ccccc3)(c3ccccc3)C2)c1	12.6µM*	-15.3%
Cc1ccc(O)c(/C=N/NC(=O)c2[nH]ncc2Br)c1	4.2%	-5.5%
S=P(C1CCCCC1)(C1CCCCC1)[C@H](c1cccnc1)N1CCCC1	-9.2%	3.9%
COc1cccc(N(C(=O)c2ccco2)c2nc(-c3sc(NC(=O)c4ccco4)nc3C)cs2)c1	?	-2.7%
COc1cccc(-c2ccc3c(N)c(C(=O)c4ccc(Cl)cc4)sc3n2)c1	7.94µM*	-5.1%
COc1ccccc1-c1c(C)nn2c(C(F)(F)F)cc(-c3ccccc3)nc12	-10.3%	-6.6%
CC(C1CCCC(=O)C1)[N+](=O)[O-] (stereo not given)	-4.8%	2.4%
CCCn1nc2cc(C(=O)NCCc3cccs3)ccc2c1OCC	13.2%	-5.6%
COc1ccc(N2C(=O)CS(=O)(=O)C23C(=O)N(Cc2c(F)cccc2Cl)c2ccccc23)cc1 (stereo not given)	7.94µM*	-3.2%
O=C(CSc1oc(-c2ccco2)nc1S(=O)(=O)c1ccc(Cl)cc1)c1ccc(Cl)cc1	25.1µM*	-6.4%
COc1ccc(NCc2cc3cc4c(cc3n(CC(=O)Nc3ccc(C)c(C)c3)c2=O)OCO4)cc1	15.8µM*	-2.6%
CCCCCCc1cc2cc(S(=O)(=O)c3ccc(C)cc3)c(=O)oc2cc1O	-21.3%	-12.1%
CCc1ccc(C(=O)c2cn(CC(=O)Nc3ccc(F)cc3)c3ccc(OC)cc3c2=O)cc1	-2.8%	-9.8%
CCOC(=O)c1ccccc1NC(=O)c1cc2c(s1)-c1ccccc1SC2	7.94µM*	-5.8%
O=C(CN(Cc1ccco1)C(=O)Cn1nnc(-c2cccs2)n1)NCc1ccccc1	-1.0%	-0.5%
CCC(C)C1/C=C\CCCC(=O)N1Cc1ccc(C)cc1 (stereo not given)	5.1%	-0.8%
Cc1ccc(CCNC(=O)CCCn2nc(C)c3c(C)n(-c4ccccc4)nc3c2=O)cc1	-15.8%	-2.9%
SMILES	Cruzain inh noDet	Cruzain inh Det
Cc1nn(-c2ccc([N+](=O)[O-])cc2)c2c1C(c1cccc(Br)c1)N1C(=N2)C(=O)Nc2ccccc21 (stereo not given)	3.98µM*	-2.9%
O=C1/C(=C\c2ccc(-c3ccccc3Cl)o2)SC(=S)N1CC1CCCO1 (stereo not given)	15.8µM*	-4.1%
CN(C)c1nc(Nc2ccccc2)nc(N(C)C)n1	1.7%	-3.0%
C[C@@H]1CC[C@H]2[C@H](C)[C@H]3CC[C@H]4C5[C@@H](O)CC6=CC(=O)CC[C@]6(C)[C@H]5C[C@H]4C3C(=O)N2C1 (stereo not given in full)	7.2%	5.0%
Cc1cccc(N=C2NC(=O)/C(=C/c3cccs3)S2)c1	?	-6.1%
Cc1cccc(/C=C2\CS/C(=C\c3cccc(C)c3)C2=O)c1	25.1µM*	-1.6%
CC(C)CC(NC(=O)C(Cc1ccc(OCc2ccccc2)cc1)NC(=O)OC(C)(C)C)C(N)=O (stereo not given)	-2.2%	-1.3%
CCC(=O)NCCc1nc2ccccc2[nH]1	1.2%	1.5%
Clc1ccc(/C=C/c2nc3ccccc3[nH]2)cc1	15.8µM*	-20.4%
CCCOc1ccc(Cc2c(Cl)nc(SC)nc2N(C)C)cc1	-8.9%	-5.2%
CC1(C)O[C@@H]2O[C@H]([C@@H]3COC(C)(C)O3)[C@H](N)[C@H]2O1	3.0%	2.2%
COC(=O)c1c(-c2ccc(C)cc2)csc1NC(=S)NC(=O)c1ccc(F)cc1	12.6µM*	-2.1%
